About 2,000 (36%) of roughly 5,500 compounds were called active. Another 18% or so got no clear call; they are omitted. Cut-off read from the data, not from the text of the source: active = normalized growth mostly below about 0.91 (no sharp cut-off); inconclusive = no clear call, values can overlap the other calls; inactive = mostly above about 0.92. The list shows a part of the results.
Experiment: chemical genetic growth profiling, strain panel (AID 1159580);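 note: tested at 20 µM; growth read once vehicle control cultures reached saturation at 30 °C; 1 = growth at the plate median or of vehicle wells; lower values mean less growth of the strain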
Details: S. cerevisiae deletion strains, growth OD

Measured: normalized growth

COc1ccc([C@H]2Oc3c(I)c(OC)cc(OC)c3C[C@@H]2O)cc1OC
inactive: locus YAL021C, strain ccr4, active compounds read low 1.01 | locus YAL026C, strain drs2, active compounds read low 1.01 | locus YAL030W, strain snc1, active compounds read low 1.01 | locus YBL061C, strain skt5, active compounds read low 1.01 | locus YBR009C, strain hhf1, active compounds read low 1.01 | locus YBR021W, strain FUR4, active compounds read low 1 | locus YBR023C, strain chs3, active compounds read low 1.01 | locus YBR171W, strain sec66, active compounds read low 1.01 | locus YBR229C, strain ROT2, active compounds read low 1 | locus YBR231C, strain swc5, active compounds read low 1.01 | locus YBR279W, strain paf1, active compounds read low 1.03 | locus YCL011C, strain gbp2, active compounds read low 1.02 | locus YCL016C, strain dcc1, active compounds read low 1.02 | locus YCL029C, strain bik1, active compounds read low 1.03 | locus YCL061C, strain MRC1, active compounds read low 1.02 | locus YCL069W, strain vba3, active compounds read low 1.02 | locus YCR088W, strain abp1, active compounds read low 1.01 | locus YDL005C, strain med2, active compounds read low 1.01 | locus YDL035C, strain GPR1, active compounds read low 1.07 | locus YDL040C, strain nat1, active compounds read low 1.01 | locus YDL074C, strain BRE1, active compounds read low 1.1 | locus YDL101C, strain DUN1, active compounds read low 1 | locus YDL134C, strain PPH21, active compounds read low 1.03 | locus YDL185W, strain tfp1, active compounds read low 1.03 | locus YDL192W, strain arf1, active compounds read low 1.04 | locus YDR001C, strain nth1, active compounds read low 1.02 | locus YDR069C, strain doa4, active compounds read low 1.01 | locus YDR101C, strain arx1, active compounds read low 1.04 | locus YDR137W, strain rgp1, active compounds read low 0.982 | locus YDR150W, strain NUM1, active compounds read low 1.02 | locus YDR159W, strain sac3, active compounds read low 0.98 | locus YDR162C, strain NBP2, active compounds read low 1.04 | locus YDR195W, strain ref2 1.01 | locus YDR297W, strain sur2, active compounds read low 1.01 | locus YDR318W, strain mcm21, active compounds read low 1.02 | locus YDR334W, strain swr1, active compounds read low 1.02 | locus YDR335W, strain msn5, active compounds read low 1.01 | locus YDR388W, active compounds read low 1.02 | locus YDR392W, strain spt3, active compounds read low 0.895 | locus YDR502C, strain sam2, active compounds read low 1.02 | locus YEL003W, strain gim4, active compounds read low 1.01 | locus YEL037C, strain rad23, active compounds read low 1.01 | locus YEL061C, strain CIN8 (second series), active compounds read low 1.02 | locus YER015W, strain faa2, active compounds read low 1.02 | locus YER016W, strain bim1, active compounds read low 1 | locus YER110C, active compounds read low 1 | locus YER111C, strain swi4, active compounds read low 1.01 | locus YER155C, strain BEM2 (second series), active compounds read low 1 | locus YER155C, strain BEM2, active compounds read low 0.996 | locus YER167W, strain BCK2, active compounds read low 1.01 | locus YFR010W, strain ubp6, active compounds read low 1.01 | locus YGL078C, strain dbp3, active compounds read low 0.999 | locus YGL086W, strain mad1, active compounds read low 0.997 | locus YGL167C, strain pmr1, active compounds read low 1.01 | locus YGL173C, strain kem1, active compounds read low 1.01 | locus YGL227W, strain vid30, active compounds read low 1.02 | locus YGL240W, strain doc1, active compounds read low 1.01 | locus YGL248W, strain PDE1, active compounds read low 1.04 | locus YGL253W, strain hxk2, active compounds read low 1.01 | locus YGR135W, strain pre9, active compounds read low 1.03 | locus YGR252W, strain gcn5, active compounds read low 1.06 | locus YHR013C, strain ard1, active compounds read low 1.02 | locus YHR027C, strain rpn1, active compounds read low 1.01 | locus YHR030C, strain SLT2, active compounds read low 1 | locus YHR079C, strain IRE1 (second series), active compounds read low 1.01 | locus YHR094C, strain hxt1, active compounds read low 1.01 | locus YHR129C, strain ARP1, active compounds read low 1.03 | locus YHR142W, strain chs7, active compounds read low 1.03 | locus YHR200W, strain rpn10, active compounds read low 1.07 | locus YIL066C, strain RNR3, active compounds read low 1.02 | locus YIL073C, strain SPO22, active compounds read low 1.08 | locus YIL125W, strain kgd1, active compounds read low 1.03 | locus YIR030C, strain dcg1, active compounds read low 1.03 | locus YJL092W, strain hpr5, active compounds read low 1.01 | locus YJL095W, strain BCK1 (second series), active compounds read low 1.02 | locus YJL095W, strain BCK1, active compounds read low 1.05 | locus YJL115W, strain asf1, active compounds read low 1.02 | locus YJL129C, strain trk1, active compounds read low 1.02 | locus YJL134W, strain LCB3, active compounds read low 1 | locus YJL154C, strain vps35, active compounds read low 1.01 | locus YJL164C, strain tpk1, active compounds read low 1.01 | locus YJL166W, strain qcr8, active compounds read low 1.01 | locus YJL168C, strain set2, active compounds read low 1.02 | locus YJL187C, strain SWE1 (second series), active compounds read low 1 | locus YJL187C, strain SWE1, active compounds read low 1.01 | locus YJR075W, strain HOC1, active compounds read low 1.03 | locus YKL009W, strain mrt4, active compounds read low 0.912 | locus YKL068W, active compounds read low 0.976 | locus YKL085W, strain MDH1 (second series), active compounds read low 0.971 | locus YKL085W, strain MDH1, active compounds read low 0.971 | locus YKL160W, strain elf1, active compounds read low 1.02 | locus YKR001C, strain vps1, active compounds read low 1.06 | locus YKR026C, strain gcn3, active compounds read low 1 | locus YKR091W, strain srl3, active compounds read low 1.01 | locus YLL001W, strain dnm1, active compounds read low 1.02 | locus YLL026W, active compounds read low 1 | locus YLL041C, strain sdh2, active compounds read low 1.01 | locus YLR027C, strain aat2, active compounds read low 1.01 | locus YLR039C, strain RIC1, active compounds read low 1.2 | locus YLR058C, strain SHM2, active compounds read low 1.02 | locus YLR102C, strain apc9, active compounds read low 1.01 | locus YLR221C, strain rsa3, active compounds read low 1.02 | locus YLR258W, strain gsy2, active compounds read low 1 | locus YLR262C, strain YPT6 (second series), active compounds read low 1.01 | locus YLR268W, strain sec22, active compounds read low 1.05 | locus YLR320W, strain mms22, active compounds read low 1.03 | locus YLR330W, strain CHS5, active compounds read low 1.02 | locus YLR342W, strain FKS1 (second series), active compounds read low 1.06 | locus YLR342W, strain FKS1, active compounds read low 1.01 | locus YLR357W, strain rsc2, active compounds read low 1.03 | locus YLR370C, strain arc18, active compounds read low 1.01 | locus YLR371W, strain rom2, active compounds read low 1.05 | locus YLR384C, strain iki3, active compounds read low 1.01 | locus YLR418C, strain cdc73, active compounds read low 1.05 | locus YML016C, strain PPZ1, active compounds read low 1.01 | locus YML032C, strain rad52, active compounds read low 1.03 | locus YML120C, strain ndi1, active compounds read low 1.01 | locus YML124C, strain tub3, active compounds read low 1.02 | locus YMR058W, strain fet3, active compounds read low 1.01 | locus YMR078C, strain ctf18, active compounds read low 1.01 | locus YMR125W, strain sto1, active compounds read low 1.03 | locus YMR129W, active compounds read low 1.01 | locus YMR205C, strain PFK2, active compounds read low 1.01 | locus YMR223W, strain ubp8, active compounds read low 1.06 | locus YMR231W, strain pep5, active compounds read low 1 | locus YMR263W, strain SAP30, active compounds read low 1.04 | locus YMR307W, strain GAS1, active compounds read low 1.2 | locus YNL067W, strain RPL9B, active compounds read low 1.02 | locus YNL071W, strain lat1, active compounds read low 1.01 | locus YNL128W, strain TEP1, active compounds read low 1.04 | locus YNL209W, strain ssb2, active compounds read low 1.04 | locus YNL233W, strain BNI4, active compounds read low 1.04 | locus YNL248C, strain rpa49, active compounds read low 1.01 | locus YNL250W, strain rad50, active compounds read low 0.961 | locus YNL271C, strain bni1, active compounds read low 1.03 | locus YNL298W, strain CLA4, active compounds read low 0.985 | locus YNL307C, strain MCK1, active compounds read low 1.01 | locus YNL322C, strain KRE1 (second series), active compounds read low 1.01 | locus YNR049C, strain mso1, active compounds read low 1.01 | locus YNR052C, strain pop2, active compounds read low 1.01 | locus YOL006C, strain TOP1, active compounds read low 1.23 | locus YOL012C, strain htz1 0.906 | locus YOL147C, strain pex11, active compounds read low 1.02 | locus YOR001W, strain rrp6, active compounds read low 0.997 | locus YOR061W, strain CKA2, active compounds read low 0.999 | locus YOR069W, strain VPS5, active compounds read low 1.02 | locus YOR070C, strain gyp1, active compounds read low 1.02 | locus YOR080W, strain dia2, active compounds read low 1.01 | locus YOR083W, strain WHI5, active compounds read low 1.03 | locus YOR106W, strain vam3, active compounds read low 1.03 | locus YOR136W, strain idh2, active compounds read low 1.02 | locus YOR144C, strain elg1, active compounds read low 1.04 | locus YOR184W, strain ser1, active compounds read low 1.08 | locus YOR265W, strain rbl2, active compounds read low 1 | locus YOR270C, strain vph1, active compounds read low 1.04 | locus YOR290C, strain snf2, active compounds read low 1.01 | locus YOR316C, strain cot1, active compounds read low 1.04 | locus YPL051W, strain arl3, active compounds read low 0.993 | locus YPL055C, strain LGE1, active compounds read low 1.12 | locus YPL078C, strain atp4, active compounds read low 1.02 | locus YPL106C, strain sse1, active compounds read low 1.01 | locus YPL240C, strain hsp82, active compounds read low 1.01 | locus YPR119W, strain clb2, active compounds read low 1.03 | locus YPR141C, strain kar3, active compounds read low 1.02 | locus YPR163C, strain tif3, active compounds read low 1.02 | locus YPR167C, strain met16, active compounds read low 1.04 | strain wtn01, active compounds read low 1.02
